Assay results published in PubChem BioAssay AID1159580 (chemical genetic matrix, 2015).
Where “and” joins values, the source holds several entries; their conditions need not be identical. Identical values can stand only once. Among all 5,500 compounds or so, about 2,000 (36%) were called active. About 18% were inconclusive and are not listed. Cut-off read from the data, not from the text of the source: active = normalized growth mostly below about 0.91 (no sharp cut-off); inconclusive = no clear call, values can overlap the other calls; inactive = mostly above about 0.92. The list shows a part of the results.

Experiment: chemical genetic growth profiling, strain panel (AID 1159580);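 note: tested at 20 µM; growth read once vehicle control cultures reached saturation at 30 °C; 1 = growth at the plate median or of vehicle wells; lower values mean less growth of the strain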
Conditions: S. cerevisiae deletion strains, growth OD

Measured: normalized growth

COC(=O)c1c(OC)cc2c(c1C)Oc1c(Cl)c(O)c(Cl)c(C)c1C(=O)O2
inactive: locus YAL021C, strain ccr4, hits give low values 0.99 | locus YAL026C, strain drs2, hits give low values 0.99 | locus YAL030W, strain snc1, hits give low values 0.977 | locus YBL061C, strain skt5, hits give low values 0.993 | locus YBR009C, strain hhf1, hits give low values 0.993 | locus YBR021W, strain FUR4, hits give low values 1.02 | locus YBR023C, strain chs3, hits give low values 0.988 | locus YBR171W, strain sec66, hits give low values 0.985 | locus YBR231C, strain swc5, hits give low values 0.989 | locus YBR279W, strain paf1, hits give low values 0.992 | locus YCL011C, strain gbp2, hits give low values 0.986 | locus YCL016C, strain dcc1, hits give low values 0.99 | locus YCL029C, strain bik1, hits give low values 0.925 | locus YCL069W, strain vba3, hits give low values 1 | locus YCR088W, strain abp1, hits give low values 0.975 | locus YDL005C, strain med2, hits give low values 1 | locus YDL035C, strain GPR1, hits give low values 0.906 | locus YDL040C, strain nat1, hits give low values 0.98 | locus YDL074C, strain BRE1, hits give low values 0.838 | locus YDL101C, strain DUN1, hits give low values 0.912 | locus YDL134C, strain PPH21, hits give low values 0.935 | locus YDL185W, strain tfp1, hits give low values 0.937 | locus YDL192W, strain arf1, hits give low values 0.949 | locus YDR001C, strain nth1, hits give low values 0.986 | locus YDR069C, strain doa4, hits give low values 0.968 | locus YDR101C, strain arx1, hits give low values 0.965 | locus YDR137W, strain rgp1, hits give low values 0.946 | locus YDR159W, strain sac3, hits give low values 0.963 | locus YDR195W, strain ref2 1.09 | locus YDR297W, strain sur2, hits give low values 0.981 | locus YDR318W, strain mcm21, hits give low values 0.924 | locus YDR334W, strain swr1, hits give low values 1.01 | locus YDR335W, strain msn5, hits give low values 1 | locus YDR388W, hits give low values 0.947 | locus YDR392W, strain spt3, hits give low values 0.965 | locus YEL003W, strain gim4, hits give low values 0.986 | locus YEL037C, strain rad23, hits give low values 0.991 | locus YEL061C, strain CIN8 (second series), hits give low values 0.988 | locus YEL061C, strain CIN8, hits give low values 0.931 | locus YER015W, strain faa2, hits give low values 0.991 | locus YER016W, strain bim1, hits give low values 0.988 | locus YER110C, hits give low values 0.929 | locus YER111C, strain swi4, hits give low values 0.991 | locus YER155C, strain BEM2 (second series), hits give low values 0.997 | locus YER155C, strain BEM2, hits give low values 0.949 | locus YER167W, strain BCK2, hits give low values 0.932 | locus YFR010W, strain ubp6, hits give low values 0.982 | locus YGL078C, strain dbp3, hits give low values 1 | locus YGL086W, strain mad1, hits give low values 0.954 | locus YGL167C, strain pmr1, hits give low values 0.954 | locus YGL173C, strain kem1, hits give low values 0.985 | locus YGL227W, strain vid30, hits give low values 0.991 | locus YGL240W, strain doc1, hits give low values 0.993 | locus YGL248W, strain PDE1, hits give low values 0.932 | locus YGL253W, strain hxk2, hits give low values 0.997 | locus YGR078C, strain PAC10, hits give low values 0.886 | locus YGR135W, strain pre9, hits give low values 0.917 | locus YGR229C, strain SMI1, hits give low values 0.852 | locus YGR252W, strain gcn5, hits give low values 1.04 | locus YHR013C, strain ard1, hits give low values 1.03 | locus YHR027C, strain rpn1, hits give low values 0.997 | locus YHR030C, strain SLT2, hits give low values 0.951 and 0.911 | locus YHR079C, strain IRE1 (second series), hits give low values 0.943 | locus YHR079C, strain IRE1, hits give low values 0.939 | locus YHR094C, strain hxt1, hits give low values 0.948 | locus YHR129C, strain ARP1, hits give low values 0.955 | locus YHR142W, strain chs7, hits give low values 0.994 | locus YHR200W, strain rpn10, hits give low values 0.938 | locus YIL066C, strain RNR3, hits give low values 0.899 | locus YIL073C, strain SPO22, hits give low values 0.969 | locus YIL125W, strain kgd1, hits give low values 0.986 | locus YJL092W, strain hpr5, hits give low values 0.98 | locus YJL095W, strain BCK1 (second series), hits give low values 1 | locus YJL095W, strain BCK1, hits give low values 0.903 and 0.92 | locus YJL115W, strain asf1, hits give low values 1 | locus YJL129C, strain trk1, hits give low values 0.949 | locus YJL154C, strain vps35, hits give low values 0.97 | locus YJL164C, strain tpk1, hits give low values 0.983 | locus YJL166W, strain qcr8, hits give low values 0.974 | locus YJL187C, strain SWE1 (second series), hits give low values 0.916 | locus YJL187C, strain SWE1, hits give low values 0.984 | locus YJR043C, strain POL32, hits give low values 0.977 | locus YJR066W, strain TOR1, hits give low values 0.867
active: locus YAL013W, strain DEP1, hits give low values 0.879 | locus YBR229C, strain ROT2, hits give low values 0.909 | locus YDR150W, strain NUM1, hits give low values 0.896 | locus YDR162C, strain NBP2, hits give low values 0.82 | locus YDR502C, strain sam2, hits give low values 0.919 | locus YIR030C, strain dcg1, hits give low values 0.925 | locus YJL134W, strain LCB3, hits give low values 0.922 | locus YJL168C, strain set2, hits give low values 0.931
